This passage reports growth results from PubChem BioAssay (NCI).

Assay in all cases: NCI-60 one-dose screen, 48 h (100 = growth as untreated, 0 = no growth, -100 = all killed)
One assay has as its system SK-MEL-2 melanoma. The following applies: 10 µM unless noted.
Another assay relates to EKVX NSCLC. The following applies: 10 µM unless noted.
The test system of a further assay is SN12C renal. Particulars: 10 µM unless noted.
A further assay relates to UO-31 renal. The following applies: 10 µM unless noted.
A further assay relates to TK-10 renal. The following applies: 10 µM unless noted.
For the next assay, the system named is ACHN renal. Particulars: 10 µM unless noted.
The next assay relates to CAKI-1 renal. The following applies: 10 µM unless noted.
The next assay relates to A498 renal. The following applies: 10 µM unless noted.
Another assay deals with CCRF-CEM leukemia. The following applies: 10 µM unless noted.
The next assay relates to MOLT-4 leukemia. The following applies: 10 µM unless noted.
Another assay has as its system SR leukemia. The following applies: 10 µM unless noted.
The subject of a further assay is RPMI-8226 leukemia. Particulars: 10 µM unless noted.
The next assay deals with OVCAR-8 ovarian. Particulars: 10 µM unless noted.
A further assay deals with OVCAR-5 ovarian. The following applies: 10 µM unless noted.
For a further assay, the system named is OVCAR-4 ovarian. The following applies: 10 µM unless noted.
In the next assay the test system is SK-OV-3 ovarian. The following applies: 10 µM unless noted.
Another assay relates to IGROV1 ovarian. Particulars: 10 µM unless noted.
The next assay deals with OVCAR-3 ovarian. Particulars: 10 µM unless noted.
The next assay relates to HS 578T breast. The following applies: 10 µM.
Another assay concerns NCI/ADR-RES ovarian. The following applies: 10 µM unless noted.

Molecules are shown by their SMILES. The panel holds about 83,000 compounds, 20% with a hit somewhere; the sample as a whole holds those more often.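 Values shown are percent growth following 48 h exposure of cells in 96-well plates to a single concentration of compound; below 10 was considered active.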 Unmarked numbers belong to inactive results. Active and inactive are the calls of the source.

As to `Cc1ccc(-c2cnc3sc4ccc(Cl)cc4n23)cc1`, the growth was 103% in the assay on SK-MEL-2 melanoma; 67.1% in the assay with EKVX NSCLC; 93% in the assay with SN12C renal; 64.9% with UO-31 renal; 158% in the assay with TK-10 renal; 92.2% with ACHN renal. In addition, the growth in the assay with CAKI-1 renal was 84.2%; in the assay with A498 renal, 88.2%; in the assay with CCRF-CEM leukemia, 106%; with MOLT-4 leukemia, 96.7%; in the assay with SR leukemia, 111%; in the assay on RPMI-8226 leukemia it was 98.6%. The growth with OVCAR-8 ovarian is 103%; in the assay with OVCAR-5 ovarian, 106%; with OVCAR-4 ovarian it was 86.9%; in the assay with SK-OV-3 ovarian, 75.7%; with IGROV1 ovarian it was 81%; in the assay with OVCAR-3 ovarian it was 101%. Besides, the growth was 110% in the assay with HS 578T breast and 94.6% with NCI/ADR-RES ovarian.
As to `Cc1cc(C)cc(NC(=O)Cn2nncc2CN2C(=O)CSC2=O)c1`, the growth in the assay on SK-MEL-2 melanoma was 106%; with EKVX NSCLC it was 90.3%; in the assay on SN12C renal, 103%; in the assay with UO-31 renal, 99.7%; with TK-10 renal, 99.8%; with ACHN renal it was 99.6%. The growth was 95.2% with CAKI-1 renal; 118% in the assay with A498 renal; 113% with CCRF-CEM leukemia; 105% in the assay with MOLT-4 leukemia; 118% in the assay on SR leukemia; 110% in the assay on RPMI-8226 leukemia. Moreover, the growth is 101% with OVCAR-8 ovarian; 110% in the assay on OVCAR-5 ovarian; 106% in the assay with OVCAR-4 ovarian; 92.5% with SK-OV-3 ovarian; 110% with IGROV1 ovarian; 110% with OVCAR-3 ovarian. Further, the growth in the assay with HS 578T breast is 89.5%; with NCI/ADR-RES ovarian it was 96.3%.
On to `COc1ccc(NC(=O)/C=C/c2ccc(NC(=O)N3CCCC3)cc2)cn1`, for which the growth with SK-MEL-2 melanoma is 104%; with EKVX NSCLC, 92.8%; in the assay on SN12C renal it was 98.7%; in the assay with UO-31 renal, 100%; with TK-10 renal, 104%; in the assay with ACHN renal it was 114%. The growth in the assay with CAKI-1 renal was 100%; in the assay on A498 renal, 99.4%; in the assay on CCRF-CEM leukemia, 97%; in the assay on MOLT-4 leukemia, 101%; in the assay on SR leukemia, 106%; with RPMI-8226 leukemia, 99.5%. Besides, the growth was 101% in the assay with OVCAR-8 ovarian; 113% in the assay with OVCAR-5 ovarian; 101% in the assay on OVCAR-4 ovarian; 101% in the assay with SK-OV-3 ovarian; 105% with IGROV1 ovarian; 103% with OVCAR-3 ovarian. Further, the values for the growth in the assay on HS 578T breast and in the assay on NCI/ADR-RES ovarian were 95.9% and 107%, respectively.
With `CCC(C)C1NC(=O)c2nc(oc2-c2ccccc2)-c2csc(n2)-c2csc(n2)-c2nc(oc2C)-c2coc(n2)CNC(=O)C(C(C)CC)NC1=O` (stereo not given), the growth in the assay with SK-MEL-2 melanoma is -80.1% (active); in the assay on EKVX NSCLC it was -71.3% (active); in the assay on SN12C renal, -65.3% (active); with UO-31 renal, -90.1% (active); in the assay with TK-10 renal it was -86.7% (active); in the assay with ACHN renal, -91.3% (active). In addition, the growth is -95.2% (active) in the assay on CAKI-1 renal; -85.3% (active) in the assay on A498 renal; -66.4% (active) in the assay with CCRF-CEM leukemia; -66.2% (active) with MOLT-4 leukemia; -47.8% (active) with SR leukemia; -63.5% (active) in the assay on RPMI-8226 leukemia. Also, the growth with OVCAR-8 ovarian is -62% (active); with OVCAR-5 ovarian, -86.1% (active); in the assay with OVCAR-4 ovarian it was -80.6% (active); in the assay with SK-OV-3 ovarian, -89.2% (active); in the assay with IGROV1 ovarian, -71.5% (active); in the assay on OVCAR-3 ovarian it was -88% (active). For the same compound, the growth in the assay on HS 578T breast is -57.3% (active); in the assay on NCI/ADR-RES ovarian it was 12.3%.
For the compound `Nc1ccc(N(O)/C=C2\C=CC=CC2=O)cc1N`, the growth in the assay with SK-MEL-2 melanoma is 108%; in the assay with EKVX NSCLC, 96.4%; in the assay on SN12C renal, 101%; with UO-31 renal, 62.5%; with TK-10 renal, 133%; in the assay with ACHN renal, 76.3%. The growth was 100% with CAKI-1 renal; 88.9% in the assay on A498 renal; 57.6% in the assay on CCRF-CEM leukemia; 73% with MOLT-4 leukemia; 95.3% in the assay with SR leukemia; 52.8% in the assay with RPMI-8226 leukemia. In addition, the growth was 95.4% in the assay with OVCAR-8 ovarian; 71.1% with OVCAR-5 ovarian; 99.6% in the assay on OVCAR-4 ovarian; 107% in the assay with SK-OV-3 ovarian; 80.2% in the assay with IGROV1 ovarian; 89.1% in the assay on OVCAR-3 ovarian. Also, the growth in the assay with HS 578T breast was 94.2%; in the assay with NCI/ADR-RES ovarian it was 82%.
Take `CC1(C)CC[C@]2(C(=O)N3CCNCC3)CC[C@]3(C)C(=CC[C@@H]4[C@@]5(C)CCC(=O)C(C)(C)[C@@H]5CC[C@]43C)[C@@H]2C1`: the growth is 105% in the assay on SK-MEL-2 melanoma; 96.7% with EKVX NSCLC; 101% in the assay on SN12C renal; 94.8% in the assay with UO-31 renal; 101% in the assay on TK-10 renal; 112% with ACHN renal. Besides, the growth in the assay on CAKI-1 renal is 94.2%; in the assay with A498 renal, 126%; in the assay with CCRF-CEM leukemia, 106%; with MOLT-4 leukemia, 103%; in the assay with SR leukemia it was 109%; with RPMI-8226 leukemia it was 104%. In addition, the growth is 95.9% in the assay with OVCAR-8 ovarian; 109% in the assay with OVCAR-5 ovarian; 103% in the assay with OVCAR-4 ovarian; 109% with SK-OV-3 ovarian; 113% in the assay with IGROV1 ovarian; 118% in the assay with OVCAR-3 ovarian. The growth is 104% with HS 578T breast and 103% in the assay on NCI/ADR-RES ovarian.
For the compound `CC(=O)c1nn(-c2ccccc2)/c(=N\N=C\c2coc3ccc(F)cc3c2=O)s1`, the growth is 107% in the assay on SK-MEL-2 melanoma; 81.6% with EKVX NSCLC; 97.6% in the assay with SN12C renal; 69.6% with UO-31 renal; 163% with TK-10 renal; 94% with ACHN renal. The growth in the assay with CAKI-1 renal is 82.3%; in the assay on A498 renal, 125%; in the assay on CCRF-CEM leukemia, 97.2%; with MOLT-4 leukemia, 100%; in the assay with SR leukemia it was 96.2%; in the assay on RPMI-8226 leukemia, 91.9%. Also, the growth in the assay on OVCAR-8 ovarian is 107%; with OVCAR-5 ovarian it was 110%; in the assay on OVCAR-4 ovarian, 108%; with SK-OV-3 ovarian, 98.9%; in the assay on IGROV1 ovarian, 87.2%; in the assay with OVCAR-3 ovarian it was 111%. Moreover, the growth in the assay with HS 578T breast is 95.1%; in the assay with NCI/ADR-RES ovarian, 104%.
